For some assays here: Potency and affinity values are given separately.
Key:
Design in all cases: scale not given: direction of the effect not stated beside the values
[1] = biological target: Protein translocase subunit SecA (Escherichia coli (strain K12)) (UniProt P10408); experiment: Assay to Identify E. coli SecA ATPase Inhibitors; type: functional; settings: 30 µM
[2] = biological target: T1, Ubiquitin-activating enzyme e1, putative (Leishmania donovani (strain BPK282A1)) (UniProt E9BSI1); experiment: Leishmania donovani Ubiquitin Activating Enzyme (LdE1); type: functional; settings: 30 µM
T1 sequence (whole entry): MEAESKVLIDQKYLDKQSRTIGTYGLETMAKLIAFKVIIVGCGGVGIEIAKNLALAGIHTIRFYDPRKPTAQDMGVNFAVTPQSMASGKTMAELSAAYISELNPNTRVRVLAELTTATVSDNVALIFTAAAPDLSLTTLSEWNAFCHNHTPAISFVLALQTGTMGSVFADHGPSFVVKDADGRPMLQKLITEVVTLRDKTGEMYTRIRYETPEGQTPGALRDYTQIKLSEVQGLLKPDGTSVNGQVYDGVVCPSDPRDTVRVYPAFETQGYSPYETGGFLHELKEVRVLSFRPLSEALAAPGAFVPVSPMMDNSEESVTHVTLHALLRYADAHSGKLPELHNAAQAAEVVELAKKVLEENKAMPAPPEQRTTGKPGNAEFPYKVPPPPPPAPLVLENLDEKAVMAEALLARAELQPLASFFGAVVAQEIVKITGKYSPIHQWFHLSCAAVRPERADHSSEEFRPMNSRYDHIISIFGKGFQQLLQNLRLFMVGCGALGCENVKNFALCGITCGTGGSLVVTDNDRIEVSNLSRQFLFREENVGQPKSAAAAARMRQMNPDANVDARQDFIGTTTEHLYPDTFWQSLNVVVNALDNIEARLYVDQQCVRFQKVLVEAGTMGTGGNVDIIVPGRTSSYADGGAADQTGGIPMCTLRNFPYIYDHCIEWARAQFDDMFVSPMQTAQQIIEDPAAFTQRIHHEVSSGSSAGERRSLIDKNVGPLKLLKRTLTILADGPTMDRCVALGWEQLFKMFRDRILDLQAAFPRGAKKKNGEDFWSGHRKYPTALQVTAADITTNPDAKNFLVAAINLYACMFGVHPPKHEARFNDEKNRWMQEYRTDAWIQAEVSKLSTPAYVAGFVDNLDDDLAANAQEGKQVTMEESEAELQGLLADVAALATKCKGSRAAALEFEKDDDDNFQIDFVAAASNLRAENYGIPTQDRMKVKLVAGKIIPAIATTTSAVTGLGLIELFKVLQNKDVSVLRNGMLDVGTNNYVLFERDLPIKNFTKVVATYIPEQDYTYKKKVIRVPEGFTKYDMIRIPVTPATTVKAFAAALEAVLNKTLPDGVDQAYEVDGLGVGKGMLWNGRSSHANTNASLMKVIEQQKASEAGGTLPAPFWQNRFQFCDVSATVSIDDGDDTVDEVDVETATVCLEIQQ

[3] = biological target: Sialic acid-binding Ig-like lectin 9 (Homo sapiens) (UniProt Q9Y336); experiment: Hs-Siglec9 ALPHAscreen SOP 20170721; settings: 10 µM
Chain of Sialic acid-binding Ig-like lectin 9 (Homo sapiens) (Q9Y336 whole entry): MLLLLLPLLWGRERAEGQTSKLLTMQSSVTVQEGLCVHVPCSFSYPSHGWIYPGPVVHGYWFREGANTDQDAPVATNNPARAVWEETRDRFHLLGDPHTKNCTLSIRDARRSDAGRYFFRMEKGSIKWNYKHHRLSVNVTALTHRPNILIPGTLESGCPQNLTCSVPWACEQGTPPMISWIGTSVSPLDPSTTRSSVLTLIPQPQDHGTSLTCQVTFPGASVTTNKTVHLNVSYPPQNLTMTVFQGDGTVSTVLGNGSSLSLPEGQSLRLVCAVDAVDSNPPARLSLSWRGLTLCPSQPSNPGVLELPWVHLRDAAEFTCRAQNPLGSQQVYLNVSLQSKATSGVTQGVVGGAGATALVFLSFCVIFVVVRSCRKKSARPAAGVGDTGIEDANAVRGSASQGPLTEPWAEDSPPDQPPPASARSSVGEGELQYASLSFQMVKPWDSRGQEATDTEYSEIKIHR

Trypanosoma cruzi = experiment: Trypanosoma cruzi phosphomannomutase and mannose-1-phosphate guanylyltransferase assay; type: functional; settings: 10 µM
[4] = biological target: T2, Arginase-2, mitochondrial (Homo sapiens) (UniProt P78540); experiment: in vitro enzyme assay to detect the production of urea directly proportional to the activity of Arginase II; type: functional; settings: 33.3 µM; also: in the data most compounds retested in dose-response had high values
T2 sequence (whole entry): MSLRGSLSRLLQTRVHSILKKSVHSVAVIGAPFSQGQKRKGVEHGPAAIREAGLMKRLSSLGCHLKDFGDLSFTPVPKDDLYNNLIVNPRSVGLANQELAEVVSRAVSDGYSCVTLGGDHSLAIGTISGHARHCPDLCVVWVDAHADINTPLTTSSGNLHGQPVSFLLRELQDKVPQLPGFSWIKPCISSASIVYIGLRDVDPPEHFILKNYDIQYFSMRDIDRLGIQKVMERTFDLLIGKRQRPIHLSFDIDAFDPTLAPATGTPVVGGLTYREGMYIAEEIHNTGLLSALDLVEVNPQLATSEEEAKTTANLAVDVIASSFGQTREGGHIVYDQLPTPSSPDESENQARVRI

[5] = biological target: T3, Proteasome subunit beta (Trypanosoma cruzi) (UniProt O96673); experiment: Trypanosoma cruzi proteasome chymotrypsin-like activity (TcProtChymo) assay.; also: in the data most compounds retested in dose-response had high values; type: functional; settings: 9.37 µM
T3 sequence (whole entry): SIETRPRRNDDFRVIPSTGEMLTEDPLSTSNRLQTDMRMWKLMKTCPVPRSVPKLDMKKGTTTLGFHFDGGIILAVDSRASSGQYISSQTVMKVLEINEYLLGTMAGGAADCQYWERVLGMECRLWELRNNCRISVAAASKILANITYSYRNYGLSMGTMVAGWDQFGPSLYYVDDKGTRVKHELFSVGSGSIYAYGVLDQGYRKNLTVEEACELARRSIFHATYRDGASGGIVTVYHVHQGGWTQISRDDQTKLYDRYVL

Homo sapiens = organism: Homo sapiens; experiment: To identify inhibition of the IFN signalling (Jak-Stat) pathway via expression of an eGFP reporter gene under the control of an IFN-stimulated response element (ISRE) containing MxA promoter.; type: functional; settings: 30 µM
[6] = biological target: T4, Tyrosyl-tRNA synthetase, putative (Trypanosoma cruzi (strain CL Brener)) (UniProt Q4DSP6); experiment: Trypanosoma cruzi tyrosyl tRNA synthetase (TcYRS) _High Tyrosine SOP; type: functional; settings: 30 µM; also: in the data most compounds retested in dose-response had high values
T4 sequence (whole entry): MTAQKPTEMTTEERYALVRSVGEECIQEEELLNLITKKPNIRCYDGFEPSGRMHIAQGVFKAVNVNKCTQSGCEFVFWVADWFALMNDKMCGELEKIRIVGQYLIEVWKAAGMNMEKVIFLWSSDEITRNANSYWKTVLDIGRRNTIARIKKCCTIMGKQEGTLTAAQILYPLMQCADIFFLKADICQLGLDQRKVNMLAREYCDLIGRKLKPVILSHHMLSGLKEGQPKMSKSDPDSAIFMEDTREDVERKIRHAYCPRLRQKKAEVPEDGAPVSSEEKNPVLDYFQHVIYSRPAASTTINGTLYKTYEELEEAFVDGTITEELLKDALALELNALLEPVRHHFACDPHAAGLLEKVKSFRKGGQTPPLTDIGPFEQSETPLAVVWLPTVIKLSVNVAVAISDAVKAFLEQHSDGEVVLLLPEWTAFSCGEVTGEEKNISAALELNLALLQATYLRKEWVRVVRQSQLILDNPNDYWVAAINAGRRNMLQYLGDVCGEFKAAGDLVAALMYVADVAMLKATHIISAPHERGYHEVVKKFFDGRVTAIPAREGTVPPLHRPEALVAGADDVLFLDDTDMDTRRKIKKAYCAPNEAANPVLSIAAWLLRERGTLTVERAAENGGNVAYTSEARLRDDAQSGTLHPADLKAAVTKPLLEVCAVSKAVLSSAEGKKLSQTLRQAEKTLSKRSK

[7] = biological target: T4, Tyrosyl-tRNA synthetase, putative (Trypanosoma cruzi (strain CL Brener)); experiment: Trypanosoma cruzi tyrosyl tRNA synthetase (TcYRS) SOP; type: functional; settings: 30 µM
[8] = biological target: Chromo domain-containing protein 1 (Saccharomyces cerevisiae (strain ATCC 204508 / S288c) (Baker's yeast)) (UniProt P32657); experiment: ScCHD-1 Enzyme Inhibition Assay; type: functional; settings: 30 µM; also: in the data most compounds retested in dose-response had high values
Chain of Chromo domain-containing protein 1 (Saccharomyces cerevisiae (strain ATCC 204508 / S288c) (Baker's yeast)) (P32657 whole entry, the tested form may be a part): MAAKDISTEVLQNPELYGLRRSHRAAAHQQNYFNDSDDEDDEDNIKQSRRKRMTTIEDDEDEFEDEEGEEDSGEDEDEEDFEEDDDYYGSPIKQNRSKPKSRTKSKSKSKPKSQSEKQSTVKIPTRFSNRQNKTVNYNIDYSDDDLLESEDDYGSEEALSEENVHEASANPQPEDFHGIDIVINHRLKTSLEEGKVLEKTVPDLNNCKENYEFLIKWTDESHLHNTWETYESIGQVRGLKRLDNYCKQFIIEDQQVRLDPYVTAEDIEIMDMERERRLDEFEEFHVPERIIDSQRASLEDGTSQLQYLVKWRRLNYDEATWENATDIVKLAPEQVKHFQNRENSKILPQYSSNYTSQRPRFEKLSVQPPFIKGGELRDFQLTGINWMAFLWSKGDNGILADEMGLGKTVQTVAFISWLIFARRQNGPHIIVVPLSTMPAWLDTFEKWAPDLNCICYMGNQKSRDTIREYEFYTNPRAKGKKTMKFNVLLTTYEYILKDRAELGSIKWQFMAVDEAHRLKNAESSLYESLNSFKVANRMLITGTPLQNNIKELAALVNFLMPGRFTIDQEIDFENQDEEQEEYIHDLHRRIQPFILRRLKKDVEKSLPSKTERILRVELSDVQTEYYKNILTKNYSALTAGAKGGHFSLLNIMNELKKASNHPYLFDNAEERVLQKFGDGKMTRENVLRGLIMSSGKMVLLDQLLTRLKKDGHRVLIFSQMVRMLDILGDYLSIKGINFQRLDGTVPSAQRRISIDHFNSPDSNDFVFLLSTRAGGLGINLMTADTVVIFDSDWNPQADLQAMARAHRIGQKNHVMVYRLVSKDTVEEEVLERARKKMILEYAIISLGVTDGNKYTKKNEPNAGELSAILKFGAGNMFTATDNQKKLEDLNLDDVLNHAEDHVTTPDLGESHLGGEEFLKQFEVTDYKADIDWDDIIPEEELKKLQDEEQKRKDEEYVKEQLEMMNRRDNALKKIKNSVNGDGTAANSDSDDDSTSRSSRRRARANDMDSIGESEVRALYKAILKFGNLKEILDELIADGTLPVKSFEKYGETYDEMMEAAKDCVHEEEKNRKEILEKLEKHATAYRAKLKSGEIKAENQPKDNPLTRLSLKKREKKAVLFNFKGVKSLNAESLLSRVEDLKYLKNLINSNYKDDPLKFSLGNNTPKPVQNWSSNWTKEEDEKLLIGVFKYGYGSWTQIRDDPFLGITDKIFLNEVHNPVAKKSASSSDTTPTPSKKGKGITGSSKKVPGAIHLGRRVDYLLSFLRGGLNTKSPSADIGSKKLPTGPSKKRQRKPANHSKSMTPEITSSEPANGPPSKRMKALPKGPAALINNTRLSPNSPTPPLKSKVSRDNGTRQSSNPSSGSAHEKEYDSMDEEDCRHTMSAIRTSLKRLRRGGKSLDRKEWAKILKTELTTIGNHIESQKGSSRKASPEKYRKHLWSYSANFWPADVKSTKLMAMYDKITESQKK

Chain of Protein translocase subunit SecA (Escherichia coli (strain K12)) (P10408 whole entry): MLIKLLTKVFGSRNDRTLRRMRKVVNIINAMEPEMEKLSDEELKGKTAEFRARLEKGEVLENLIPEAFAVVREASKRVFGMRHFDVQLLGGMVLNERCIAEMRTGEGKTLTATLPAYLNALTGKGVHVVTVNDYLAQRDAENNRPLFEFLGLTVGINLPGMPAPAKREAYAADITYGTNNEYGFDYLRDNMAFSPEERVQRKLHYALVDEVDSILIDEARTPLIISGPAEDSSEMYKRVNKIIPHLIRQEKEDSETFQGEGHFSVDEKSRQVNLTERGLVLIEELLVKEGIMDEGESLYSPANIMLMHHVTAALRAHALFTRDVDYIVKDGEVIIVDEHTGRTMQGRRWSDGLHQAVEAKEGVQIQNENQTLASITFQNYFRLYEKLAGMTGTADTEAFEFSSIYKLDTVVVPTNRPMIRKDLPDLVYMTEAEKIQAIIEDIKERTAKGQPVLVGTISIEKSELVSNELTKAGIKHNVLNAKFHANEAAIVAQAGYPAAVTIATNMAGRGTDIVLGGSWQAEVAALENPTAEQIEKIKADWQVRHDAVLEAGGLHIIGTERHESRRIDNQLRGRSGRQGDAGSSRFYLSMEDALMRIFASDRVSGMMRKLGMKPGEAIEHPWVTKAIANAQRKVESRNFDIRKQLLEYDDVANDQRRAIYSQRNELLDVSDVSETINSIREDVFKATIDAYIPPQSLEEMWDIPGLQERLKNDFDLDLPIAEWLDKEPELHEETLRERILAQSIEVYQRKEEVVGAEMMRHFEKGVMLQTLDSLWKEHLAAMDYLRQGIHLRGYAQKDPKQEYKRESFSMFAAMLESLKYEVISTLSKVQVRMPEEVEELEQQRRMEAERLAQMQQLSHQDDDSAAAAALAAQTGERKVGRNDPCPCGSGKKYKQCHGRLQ

| Compound | Percent Effect [1] [%] | Percent Effect [2] [%] | Percent Effect [3] [%] | Percent Effect (Trypanosoma cruzi) [%] | Percent Effect [4] [%] | Percent Effect [5] [%] | Percent Effect (Homo sapiens) [%] | Percent Effect [6] [%] | Percent Effect [7] [%] | Percent Effect [8] [%] |
| --- | --- | --- | --- | --- | --- | --- | --- | --- | --- | --- |
| Cn1cnc2c1CCN(CCS(=O)(=O)c1ccccc1)C2 | -3.11 | 2.67 | 3.94 | 2.21 | -5.32 | 3.48 | 20.9 | 0.526 | 5.13 | -6.73 |
| CC(=O)NC1CCCN(C(=O)NCc2cccnc2N(C)C)C1 (stereo not given) | -1.76 | 16 | 3.66 | 0.402 | 6.65 | 11.4 | 11.5 | 8.95 | 15.4 | -11.3 |
| CC(NC(=O)CCn1cncn1)c1nnc2n1CCCCC2 (stereo not given) | -3.71 | 20.8 | 8.71 | 5.04 | 10.4 | 1.93 | 17.2 | 3.92 | 18.8 | -8.72 |
| Cc1nc(CN2CCN(Cc3ccoc3)Cc3cccnc32)cs1 | -1.42 | -1.3 | -2.07 | -2.82 | -4.45 | 12.3 | 10.4 | 1.58 | -5.13 | 1.4 |
| CS(=O)(=O)N1Cc2ccccc2C2(CCN(C(=O)c3ccno3)CC2)C1 | 2.76 | 19.5 | -5.73 | -10.7 | 5.48 | 18.4 | 9.88 | 6.76 | 7.5 | -10.6 |
| Cn1ccc(C(=O)NCc2ccc(N3CCCC3)nc2)cc1=O | -3.18 | 8 | 10.6 | 1 | 0 | 5.85 | 21.7 | 3.68 | 5.13 | -7.64 |
| COc1ncccc1NC(=O)c1cccc(C)n1 | 3.56 | 15.4 | -4.18 | 1.41 | 2.05 | 4.18 | 7.05 | 9.09 | 25.3 | -8.29 |
| CC(C)c1nnc2n1CCN(C(=O)c1cccc(C(F)(F)F)c1)C2 | -5.89 | 18.7 | 10 | 2.81 | 1.33 | 6.19 | 7.24 | 6.84 | 15.4 | -7.15 |
| Cc1nccn1-c1cccc(C2CCCN2S(=O)(=O)N(C)C)n1 (stereo not given) | -4.04 | 14.7 | 13.1 | 1.77 | -0.443 | 8.05 | 21 | 5.29 | 15 | -24.5 |
| CCN(Cc1cccc2c1OCO2)C(=O)C(C)c1cccnc1 (stereo not given) | -0.831 | 7.79 | 4.03 | 5.78 | 8.4 | -0.702 | 4.49 | 3.92 | 11.8 | -5.71 |
| Cc1ccc(C(=O)N2CCN(Cc3ccsc3)CC2)n1C | -2.67 | 5.33 | 2.26 | -1.61 | 0.887 | 5.34 | -8.24 | 5.79 | 7.69 | -6.68 |

From ChEMBL document CHEMBL3988442, “University of Dundee, Small-Polar-MMV Screening Library” (2021)
